Compounds with a hit are over-represented: about 0.92% of the library has one in this group of screens.
L3MBTL1 inh-1 – blocks human L3MBTL1 | Q9Y468 | AlphaScreen L3MBTL1–H3K9me1 peptide binding | Potency, µM (series often up to 57.1 µM), without a hit: top-dose activity, negative = inhibition, most hits filed as inhibitors | 0.66% of 230,000 active | AID 485360; note: % is set by controls: 0 for no effect and ±100 for the full control effect; nearly all actives have a fitted effect of over 60% in size
Target sequence (Q9Y468 whole entry, looked up): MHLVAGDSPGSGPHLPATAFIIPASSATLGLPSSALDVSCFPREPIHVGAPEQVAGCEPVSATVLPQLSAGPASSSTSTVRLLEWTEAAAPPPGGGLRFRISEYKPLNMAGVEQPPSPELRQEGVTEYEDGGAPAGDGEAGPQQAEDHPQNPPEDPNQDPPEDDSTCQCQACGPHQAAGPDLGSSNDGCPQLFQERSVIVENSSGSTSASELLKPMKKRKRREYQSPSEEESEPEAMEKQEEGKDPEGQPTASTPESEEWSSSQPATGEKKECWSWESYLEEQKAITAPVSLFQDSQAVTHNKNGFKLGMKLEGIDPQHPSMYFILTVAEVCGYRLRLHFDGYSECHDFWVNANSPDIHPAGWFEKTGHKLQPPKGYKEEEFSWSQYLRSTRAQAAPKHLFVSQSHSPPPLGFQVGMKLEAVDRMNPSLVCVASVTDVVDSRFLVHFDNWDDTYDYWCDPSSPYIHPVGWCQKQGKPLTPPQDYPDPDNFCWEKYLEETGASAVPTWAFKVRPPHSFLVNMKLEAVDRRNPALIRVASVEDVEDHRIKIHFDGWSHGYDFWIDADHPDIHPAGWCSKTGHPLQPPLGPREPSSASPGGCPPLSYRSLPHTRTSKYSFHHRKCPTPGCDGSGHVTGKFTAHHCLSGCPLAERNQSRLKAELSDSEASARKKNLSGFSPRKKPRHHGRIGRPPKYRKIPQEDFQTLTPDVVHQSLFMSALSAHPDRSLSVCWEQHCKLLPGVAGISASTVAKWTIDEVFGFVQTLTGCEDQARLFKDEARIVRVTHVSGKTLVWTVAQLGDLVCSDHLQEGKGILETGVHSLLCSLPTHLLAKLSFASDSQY
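AlphaScreen proximity signal between nickel-chelate acceptor and streptavidin donor beads (final 10 ug/mL) reports binding of 50 nM L3MBTL1 to 75 nM biotin-H3 K9me1 peptide; complex incubated with compounds 30 min at room temperature; cefsulodin titration as control.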
WRN helicase inh – inhibitors of human WRN helicase; WRN helicase unwinding, fluorescent forked duplex, kinetic; Potency, µM (top dose mostly 114 µM), for inactives: top-dose activity change, negative = inhibition, actives largely listed as inhibitors; 0.46% of 360,000 active; AID 651768; note: % is set by controls: 0 for no effect and ±100 for the full control effect; nearly all actives have a fitted effect of over 55% in size
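Primary qHTS, 1536-well format. 20 nM WRN + compound, 15 min RT; start with 100 nM forked fluorophore/quencher duplex, 2 mM ATP (final); kinetic read ex 525/em 598 nm.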
BLM inh-1 – blocks DNA unwinding by human BLM helicase; Potency, µM (highest dose often 56.1 µM), inactives show at the top dose activity change, negative = inhibition, hits mostly inhibitors; recombinant BLM DNA unwinding, fluorescence dequenching; AID 2528; P54132; 0.2% of 350,000 active;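 note: plate controls were vehicle for no effect and no enzyme for full effect; nearly all actives have a fitted effect of over 35% in size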
RECQ1 inh-1 – RECQ1 (human) helicase inhibition. P46063. RECQ1 DNA unwinding, red fluorescence kinetic read. Potency, µM (doses to about 57.3 µM), for inactives: at the top dose activity, negative = inhibition, usual class: inhibitors. 0.54% of 240,000 active. AID 2549;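 note: plate controls were vehicle for no effect and no enzyme for full effect; nearly all actives have a fitted effect of over 30% in size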
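50 nM RECQ1T1 preincubated 15 min with compound in Tris pH 8.0 buffer with MgCl2, DTT, Tween-20 and 2.5 ug/ml poly(dI-dC); started with 200 nM TAMRA/BHQ-2 forked duplex and 2 mM ATP. Unwinding read as fluorescence (525/598 nm), two reads 2 h apart.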
APEX1 inh – inhibitors of human APE1 endonuclease; P27695; recombinant APE1, TAMRA/BHQ-2 abasic DNA cleavage fluorescence; Potency, µM (titrated, usually from 65.8 µM), without a hit: at the top dose activity change, negative = inhibition, hits mostly inhibitors; 0.35% of 350,000 active; AID 2517;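 note: plate controls were vehicle for no effect and reference inhibitor for full effect; nearly all actives have a fitted effect of over 55% in size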
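Activity was derived from the fluorescence gain between first and third kinetic reads (60 s intervals, ex 525/em 598 nm) after 50 nM THF-abasic TAMRA/BHQ-2 duplex was added to 0.75 nM APE1 preincubated 15 min with compound.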
BLM inh-2 – confirmation of inhibitors of human Bloom syndrome helicase BLM; Potency, µM, without a hit: max response, negative = inhibition, most hits filed as inhibitors; 40% of 220 active; BLM DNA unwinding, fluorescence quenching, biochemical; shares compounds with BLM inh-1; AID 2585;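 note: strand separation dequenches TAMRA so unwinding raises red fluorescence; series mostly up to about 69 µM; % is set by controls: 0 for no effect and ±100 for the full control effect; nearly all actives have a fitted effect of over 45% in size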
RECQ1 inh conf – confirmation of human RECQ1 helicase inhibitors. RECQ1 helicase DNA unwinding, fluorescence. AID 2708. shares compounds with RECQ1 inh-1. Potency, µM (series often up to 229 µM), without a hit: at the highest dose activity change, negative = inhibition, hits mostly inhibitors. 28% of 610 active; note: % is set by controls: 0 for no effect and ±100 for the full control effect; nearly all actives have a fitted effect of over 45% in size
ADP FP counter – displaces ADP in a fluorescence polarization counter-screen for RECQ1 hits | shares compounds with RECQ1 inh-1 | 27% of 530 active | ADP fluorescence polarization displacement counterscreen | Potency, µM (series often up to 228 µM), for inactives: at the top dose activity change, negative = inhibition, actives largely listed as inhibitors | AID 2711; note: % is set by controls: 0 for no effect and ±100 for the full control effect; nearly all actives have a fitted effect of over 45% in size
RECQ1 inh-2 – confirmation of human RECQ1 helicase inhibitors | shares compounds with RECQ1 inh-1 | recombinant RECQ1 DNA unwinding, red fluorescence | Potency, µM (highest dose often 119 µM), without a hit: at the top dose activity, negative = inhibition, actives largely listed as inhibitors | 15% of 1,100 active | AID 504841; note: % is set by controls: 0 for no effect and ±100 for the full control effect; nearly all actives have a fitted effect of over 50% in size
L3MBTL1 inh-2 – validation of human L3MBTL1 methyl-lysine binding inhibitors. shares compounds with L3MBTL1 inh-1. L3MBTL1 methyl-lysine binding inhibition, biochemical qHTS. Potency, µM, usual class: inhibitors. 91% of 500 active; note: nearly all actives have a fitted effect of over 70% in size
L3MBTL1 ctr – AlphaScreen signal inhibition, L3MBTL1 hit counter-screen; shares compounds with L3MBTL1 inh-1; 500 tested, under 10 active; AlphaScreen counterscreen, signal inhibition; Potency, µM (top dose mostly 57.1 µM), without a hit: top-dose activity change, negative = inhibition, actives largely listed as inhibitors; note: 0% is about no effect
* hit, by the source's call; ? = inconclusive; nt = not tested or not shown; [ ] = another dose, or the depositor's remark. Calls come from the whole dose curve; as a rule, active = well fitted curve in the direction sought with a large enough effect; inconclusive = small, poorly fitted or top-dose-only effect, or another doubt; inactive = no such curve, though single readings can be large; an effect the other way counts as inactive or inconclusive. Potency is the fitted concentration of half-maximal effect.

SMILES	L3MBTL1 inh-1	WRN helicase inh	BLM inh-1	RECQ1 inh-1	APEX1 inh	BLM inh-2	RECQ1 inh conf	ADP FP counter	RECQ1 inh-2	L3MBTL1 inh-2	L3MBTL1 ctr
Cc1ccnc(NS(=O)(=O)c2ccc(NC(=O)Cc3cccs3)cc2)n1	32µM*	40µM*	-13%	25µM*	?	nt	nt	nt	?	2.7*	-1%
O=C(CSc1nnc(-c2cccc(S(=O)(=O)N3CCCC3)c2)n1-c1ccccc1)Nc1ccc(F)cc1	nt	nt	nt	nt	12%	nt	nt	nt	nt	nt	nt
COc1ccc(CN(C(=O)/C=C/c2ccco2)C2CCS(=O)(=O)C2)cc1 (stereo unspecified)	-26%	-29%[57.1 µM]	-24%	?	?	nt	nt	nt	?	nt	nt
O=C1c2ccccc2CCC1CNCCc1ccc(O)cc1 (stereo unspecified)	nt	nt	nt	13%	5%	nt	nt	nt	nt	nt	nt
Cn1c(N)c(C(=O)COC(=O)C2CC(O)CN2S(=O)(=O)c2ccc(Cl)cc2)c(=O)n(C)c1=O (stereo unspecified)	nt	0%	-1%	0%	3%	nt	15%	6%	nt	nt	nt
Cc1cc(=O)oc2c(CN3CCC(C)CC3)c(O)c(Cl)cc12	32µM*	?	-17%	28µM*	?	nt	nt	nt	?	11*	15%
CCCN(C(=O)c1cc2c(s1)CCC2)c1c(N)n(Cc2ccccc2)c(=O)[nH]c1=O	18µM*	-34%	14µM*	22µM*	?	?	40µM*	17%[91.9 µM]	-11%	5.3*	8%
Cc1n[nH]c(C)c1Sc1ccccc1[N+](=O)[O-]	7%	-6%	-7%	-4%	-4%	nt	nt	nt	nt	nt	nt
O=C(COc1ccc([N+](=O)[O-])cc1)Nc1nnc(-c2cccnc2)s1	?	-18%[57.1 µM]	16µM*	?	?	?	nt	nt	?	nt	nt
CC1=CN2C(=N)/C(=C/c3ccc([N+](=O)[O-])o3)C(=O)N=C2S1	35µM*	32µM*	-18%	28µM*	?	nt	nt	nt	?	13*	-9%
Cc1nnc(NC(=O)CSc2nnc(-c3ccco3)n2C(C)C)s1	nt	-2%	-1%	nt	9%	nt	nt	nt	nt	nt	nt

Screening results as filed in PubChem BioAssay.
